# NS1 function inh: qHTS Assay for Inhibitors of Influenza NS1 Protein Function. AID 2326, 2010. Potency, µM (top dose mostly 46.1 µM), for inactives: at the highest dose activity, positive = more growth. 270,000 compounds, 0.4% hits; calls by dose curve; also: potency is read from the fitted curve at half-maximal effect; actives are rising curves; nearly all actives have a fitted effect of over 50% in size
#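 Compounds were scored for reversing the slow growth caused by influenza A NS1 in S. cerevisiae, measured by optical density at 600 nm. Assay medium contained 2% galactose at pH 6.0; NS1-free yeast of the same strain were the positive control.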
# Pf growth 48h: Primary qHTS for delayed death inhibitors of the malarial parasite plastid, 48 hour incubation; AID 504832, 2011; Potency, µM (titrated, usually from 28.7 µM), for the others: at the highest dose activity change, negative = inhibition, actives largely listed as inhibitors; 310,000 compounds, 5.9% hits; P. falciparum luciferase growth in erythrocytes, 48 h; also: potency is read from the fitted curve at half-maximal effect; % is scaled to controls: 0 for no effect and ±100 for the full control effect
#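 Here the parasites carry a stable luciferase gene and grow inside erythrocytes in Albumax-based RPMI medium with compound for one erythrocytic cycle. Activity is scored as loss of luminescent signal.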
# Shiga toxin inh: A qHTS for Small Molecule Inhibitors of Shiga Toxin | 290,000 compounds, 9.2% hits | Vero cells, Shiga toxin protein synthesis inhibition reporter | inhibition, % at 38.7 µM; in the data active = inhibition mostly above about 28%, no sharp cut-off; inactive = mostly below about 43%; also: 0% is about no effect
# Pf growth 96h: Primary qHTS for delayed death inhibitors of the malarial parasite plastid, 96 hour incubation; P. falciparum luciferase reporter growth, 96 h; Potency, µM (highest dose often 28.7 µM), without a hit: at the highest dose activity change, negative = inhibition, most hits filed as inhibitors; 320,000 compounds, 6.9% hits; also: potency is read from the fitted curve at half-maximal effect; % is scaled to controls: 0 for no effect and ±100 for the full control effect
#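 Luminescence readout: decreased luciferase signal marks inhibited growth of reporter-expressing P. falciparum in infected red cells (2% hematocrit, 0.05% parasitemia final), exposed to compound two generations (96 h, 37 C, 5% CO2).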
# Sm TGR block: qHTS Assay for the Inhibitors of Schistosoma Mansoni Peroxiredoxins. Schistosoma mansoni thioredoxin glutathione reductase (TGR), Q962Y6. purified TGR, DTNB reduction, TNB absorbance 405 nm. Potency, µM (highest dose often 114 µM), inactives show at the highest dose activity change, negative = inhibition, usual class: inhibitors. 360,000 compounds, 3% hits. AID 485364, 2010; also: potency is read from the fitted curve at half-maximal effect; % is scaled to controls: 0 for no effect and ±100 for the full control effect; nearly all actives have a fitted effect of over 60% in size
#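 Kinetic colorimetric format: TGR-catalysed, NADPH-driven DTNB reduction monitored via TNB absorbance. Enzyme dispensed at 20 nM; compound exposure 15 min at room temperature before reaction start.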
# CHX counter: Cycloheximide Counterscreen for Small Molecule Inhibitors of Shiga Toxin; cell reporter, cycloheximide protein synthesis inhibition counterscreen; AID 2314, 2010; max response, %; 300,000 compounds, 12% hits; in the data active = max response mostly above about 13%, no sharp cut-off; inactive = mostly below about 14%; also: read at 38.3 µM for the half of the compounds with a filed dose; 0% is about no effect
# Numbers without * were called inactive; u = inconclusive; x = no result given; + = active, no number. Rows were chosen to be rich in hits. Some 21% of all compounds tested hit in one or more screens of this group. Unless noted, calls follow the shape of the dose curve; as a rule, active = well fitted curve in the direction sought with a large enough effect; inconclusive = small, poorly fitted or top-dose-only effect, or another doubt; inactive = no such curve, though single readings can be large; an effect the other way counts as inactive or inconclusive.
SMILES,NS1 function inh,Pf growth 48h,Shiga toxin inh,Pf growth 96h,Sm TGR block,CHX counter
Cc1ccc(C)c(NC(=O)CCc2nnc3ccc(N4CCCC4)nn23)c1,19%,0%,-5,u,7%,-10
CCOc1ccc2nc(NC(=O)CS(=O)(=O)c3ccc(Cl)cc3)sc2c1,x,x,x,x,7%,x
Cc1ccc(S(=O)(=O)Nc2cc3c4c(c2)C(C)C(=O)N4CCC3)cc1 (centres undefined),x,10µM*,x,u,-10%,x
Oc1ccccc1N=Cc1sc2ccccc2c1Cl,-36%,u,29*,u,-13%,40*
CC1CC1C(=O)Nc1cc(S(=O)(=O)N2CCOCC2)ccc1N1CCCC1 (centres undefined),x,-21%,-3,-22%,-6%,7
NNC(=O)c1sc2nc(N3CCOCC3)c3c(c2c1N)CCCC3,21%,u,17,u,4%,8
O=C(O)/C=C/c1coc2ccc(F)cc2c1=O,-6%,0%,+,55%,-16%,23*
CCCC12CN3CC(C)(CN(C1)C3c1cn(CC)c3ccccc13)C2=O (centres undefined),x,x,x,x,0%,x
O=[N+]([O-])c1ccccc1S(=O)(=O)N1CCCC(C(F)(F)F)C1 (centres undefined),-4%,8%,-4,0.83µM*,-7%,1
CCOc1ccc(C(C)=O)cc1N1C(=O)C2C3C=CC(O3)C2C1=O (centres undefined),-78%,0%,8,-56%,0.71µM*,11
O=C(O)CCS(=O)(=O)c1ccccc1Cl,x,-1%,-6,19%,3%,-2
O=C(NC1CC1)c1ccc2c(c1)N(Cc1ccccc1)CCS2,20%,-23%,17,12µM*,-19%,10
CCOC(=O)c1cc(NC(=O)c2ccc(C)cc2)c(=O)n2c1oc1ccc(Cl)cc12,x,x,x,x,-1%,x
CCCC(=O)Nc1ccc(C(=O)NNC(=O)c2cccc([N+](=O)[O-])c2)cc1,-2%,96%,-5,14%,13%,-2
Cc1ccc(S(=O)(=O)/N=C2/NC(=O)/C(=C/c3ccc(Br)o3)S2)cc1,-16%,2%,-5,29%,22µM*,-2
COc1cc(NC(=S)NC(C)=O)ccc1NC(=O)C(C)C,-46%,45%,61*,32%,-1%,25*
CN(C)c1ccc(CNC(=O)CCc2ccc(S(=O)(=O)N3CCCCCC3)cc2)cc1,x,12µM*,x,u,-3%,x
CCCCC(=O)Nc1ccccc1C(=O)OCc1cc(=O)n2nc(C3CCCCC3)sc2n1,x,x,x,x,1%,x
CSc1ccc(CCNC(=O)CCc2nnc3ccc(N4CCCC4)nn23)cc1,4%,u,-2,9.3µM*,-8%,-2
O=C(c1cnn2c(C(F)F)cc(-c3ccccc3)nc12)N1CCCCC1c1cccnc1 (centres undefined),-4%,1.7µM*,14,u,24%,-2
O=C(Nc1cccnc1Cl)c1cc(-c2ccc(Cl)cc2)on1,-2%,24%,-3,-11%,24%,-2
C=CCN(C(=O)C1=NN(C2CCS(=O)(=O)C2)C(=O)CC1)c1nc(-c2ccc([N+](=O)[O-])cc2)cs1 (centres undefined),6%,142%,42,411%,-5%,38*
Cc1cc(Br)c(NC(=O)CN(C)CCOc2ccccc2)c(Br)c1,-5%,36%,24,-14%,22%,11*
O=C(Nc1cccnc1Cl)c1cc(-c2ccc(O)cc2)on1,4%,40%,73*,-20%,-2%,25*
CCOC(=O)c1cc(-c2ccccc2)sc1NC(=O)C(C)Sc1nnnn1C (centres undefined),-10%,u,-5,10µM*,2%,-3
SMILES,NS1 function inh,Pf growth 48h,Shiga toxin inh,Pf growth 96h,Sm TGR block,CHX counter
FC(F)(F)c1nc(-c2cccs2)ncc1-c1nnnn1-c1ccc(Cl)cc1,-37%,x,3,23%,-7%,-2
Cc1ccsc1/C=N/Nc1nc(=O)[nH]nc1C,x,u,112*,-7%,-5%,34*
C=CCNC(=O)c1ccc(CN(c2ccc(OCC)cc2)S(=O)(=O)c2ccc(C)cc2)cc1,6%,7.4µM*,2,0%,5%,-3
Cc1c(NC(=O)CSc2nc3ccccc3c(=O)n2C(C)C)c(=O)n(-c2ccccc2)n1C,x,u,x,-19%,-7%,x
C/C(=N\Nc1nc(C)cc(C)n1)c1ccc(C)o1,3%,-47%,29,u,2%,21*
c1ccc(-c2ccc(CN3C[C@@H]4C(c5ccccc5)C5(c6ccccc6)CC4(C5)[C@H]3c3ccccc3)cc2)cc1 (some centres undefined),8%,-4%,-7,u,0%,-2
CC(=O)c1ccc(OCC(O)CN2CCC(C)CC2)cc1 (centres undefined),-8%,x,11,u,-2%,0
CC(C)Cn1c(N)c(C(=O)COC(=O)C2Cc3ccccc3CN2S(C)(=O)=O)c(=O)n(C)c1=O (centres undefined),x,12µM*,x,u,4%,x
COc1cc(F)ccc1S(=O)(=O)NCc1cccnc1,-2%,3%,x,21%,-18%,5
CCN(c1ccccc1)S(=O)(=O)c1ccc(Cl)c(NC(=O)CN2CCCCCC2)c1,-1%,5.9µM*,3,u,-3%,3
CCOc1cc(C(=O)NCc2ccc3c(c2)OCO3)cc(OCC)c1OCC,-2%,28%,x,-22%,35µM*,-2
COc1cc(/C=N/NC(=O)c2ccc(O)cc2)ccc1Oc1ccc([N+](=O)[O-])cn1,-17%,u,17,u,1%,9
O=C(O)CSc1ccc2ccccc2n1,-24%,16%,-4,u,7%,-1
CC[C@@]1(O)C(=O)OCc2c1cc1n(c2=O)Cc2cc3c(O)cccc3nc2-1,x,x,-7,x,x,-3
C=CCn1c(=S)[nH]c2ccc(Br)cc2c1=O,-2%,0%,-21,x,1%,-2
CCCC1=NN2C(=N)/C(=C\c3ccc(SCc4ccco4)o3)C(=O)N=C2S1,-60%,x,-9,9%,u,0
CC(C)N1CCC(=NNc2ccc(S(=O)(=O)N3CCOCC3)cc2[N+](=O)[O-])CC1,27%,-17%,10,99%,35µM*,2
Cc1cc(C=C(C#N)C#N)c(C)n1-c1ccccc1,13%,-2%,108*,-4%,0%,22*
CC(=O)Nc1ccc2c(c1)OCO2,x,1%,17,1%,-3%,9
CC(C)(C)n1nnnc1C(c1cc2cc3c(cc2[nH]c1=O)OCO3)N1CCN(c2ccccc2)CC1 (centres undefined),1%,1.7µM*,-4,-21%,-36%,-3
Cc1c(C(=O)NCC2CCCO2)oc2ccc(Br)cc12 (centres undefined),x,71%,x,96%,4%,x
O=C(Nc1ccccc1C(=O)Nc1nnc(C(F)(F)F)s1)c1ccccc1,-1%,1.2µM*,-1,2.6µM*,3%,-2
OC(CN1CCN(Cc2ccccc2)CC1)Cn1c2ccccc2c2ccccc21 (centres undefined),-10%,2.6µM*,-11,11%,-13%,-3
Nc1nc(NCCCN2CCOCC2)nc(Nc2ccc(Cl)cc2)c1[N+](=O)[O-],-1%,u,6,-13%,4%,0
COc1cc(NC(=O)c2ccc(NC3=NC4CS(=O)(=O)CC4S3)cc2)cc(OC)c1OC (centres undefined),-2%,-4%,-2,u,2%,-1

# Screening data as filed in PubChem BioAssay.
